Experimental data as given in PubChem BioAssay (EPA / NIEHS).
Calls of active or inactive are those of the source. The calls were made as follows: active = hit-call score of the fitted dose curve at least 0.9, where 1 is the maximum; inactive = score below 0.9.

Experiments:
[1] = read-out: Collagen III, COL3A1 (gene 1281); assay: BSK_hDFCGF_CollagenIII: BioMAP Diversity Plus: hDFCGF Assay for Collagen III Biomarker Activity (AID 2283056); settings: primary human foreskin fibroblasts; actives raise or lower the signal
Method in brief: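 Response relative to DMSO, fitted in both directions, reflects ELISA-measured collagen III in human primary skin fibroblasts 24 h after compound addition.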

[2] = read-out: Epidermal growth factor receptor (EGFR), EGFR (gene 1956); assay: BSK_hDFCGF_EGFR: BioMAP Diversity Plus: hDFCGF Assay for Epidermal growth factor receptor (EGFR) Biomarker Activity (AID 2283057); settings: primary human foreskin fibroblasts; actives raise or lower the signal
Method in brief: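 ELISA readout of EGFR on human dermal fibroblasts (primary foreskin cells), 24 h post-dosing; bidirectional curve fit vs DMSO baseline, gain or loss of signal scored.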

[3] = read-out: Interleukin-8 (IL8), CXCL8 (gene 3576); assay: BSK_hDFCGF_IL8: BioMAP Diversity Plus: hDFCGF Assay for Interleukin-8 (IL8) Biomarker Activity (AID 2283058); settings: primary human foreskin fibroblasts; actives raise or lower the signal
Method in brief: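 Fibroblast monolayers (human foreskin, hDFCGF) received test chemical for 24 h before ELISA detection of IL-8; either increases or decreases relative to DMSO count as activity.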

[4] = BSK_hDFCGF_Proliferation: Cell Proliferation Assessment in the BioMAP Diversity Plus: hDFCGF Assay (AID 2283059); settings: primary human foreskin fibroblasts;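 also: curves fitted for both rise and fall of signal versus DMSO baseline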
Method in brief: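 Sub-confluent human foreskin fibroblast cultures receive test chemical […]. Relative cell number is quantified by sulforhodamine B staining (0.1%, after 10% TCA fixation) at 560 nm, with bidirectional fitting referenced to DMSO.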

[5] = read-out: Macrophage colony-stimulating factor (MCSF), CSF1 (gene 1435); assay: BSK_hDFCGF_MCSF: BioMAP Diversity Plus: hDFCGF Assay for Macrophage colony-stimulating factor (MCSF) Biomarker Activity (AID 2283060); settings: primary human foreskin fibroblasts; actives raise or lower the signal
Method in brief: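 fibroblasts (human foreskin, primary), 24 h post-dose; M-CSF by ELISA; bidirectional fit, DMSO = baseline.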

[6] = read-out: Monokine induced gamma interferon (MIG), CXCL9 (gene 4283); assay: BSK_hDFCGF_MIG: BioMAP Diversity Plus: hDFCGF Assay for Monokine induced gamma interferon (MIG) Biomarker Activity (AID 2283063); settings: primary human foreskin fibroblasts; actives raise or lower the signal
Method in brief: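 Endpoint derived by bidirectional fitting relative to DMSO; MIG quantified via ELISA in primary human foreskin fibroblasts harvested 24 h after dosing.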

[7] = read-out: Matrix Metallopeptidase 1 (MMP1), MMP1 (gene 4312); assay: BSK_hDFCGF_MMP1: BioMAP Diversity Plus: hDFCGF Assay for Matrix Metallopeptidase 1 (MMP1) Biomarker Activity (AID 2283064); settings: primary human foreskin fibroblasts; actives raise or lower the signal
Method in brief: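 ELISA read-out of MMP1 from human foreskin fibroblasts (primary skin cells), 24 h post-dose. Gain or loss of signal was fitted bidirectionally versus DMSO negative control; cytotoxicity was checked by SRB in parallel cultures.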

[8] = read-out: Vascular cell adhesion molecule 1 (VCAM1), VCAM1 (gene 7412); assay: BSK_hDFCGF_VCAM1: BioMAP Diversity Plus: hDFCGF Assay for Vascular cell adhesion molecule 1 (VCAM1) Biomarker Activity (AID 2283065); settings: primary human foreskin fibroblasts; actives raise or lower the signal;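 as to AC50: VCAM-1 protein level quantified by ELISA after 24 h chemical exposure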
Method in brief: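 Measured after 24 h chemical treatment of primary human skin fibroblasts, VCAM-1 was detected by ELISA and concentration-response analysed in both directions versus DMSO vehicle.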

[9] = read-out: TIMP metallopeptidase inhibitor 1 (TIMP1), TIMP1 (gene 7076); assay: BSK_hDFCGF_TIMP1: BioMAP Diversity Plus: hDFCGF Assay for TIMP metallopeptidase inhibitor 1 (TIMP1) Biomarker Activity (AID 2283062); settings: primary human foreskin fibroblasts; actives raise or lower the signal
Method in brief: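 Bidirectional curve fitting against DMSO baseline yielded this endpoint, based on ELISA detection of TIMP-1 in primary human foreskin fibroblasts exposed to compound for 24 h.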

[10] = BSK_hDFCGF_SRB: Viability Assessment in the BioMAP Diversity Plus: hDFCGF Assay (AID 2283061); settings: primary human foreskin fibroblasts;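 also: cells exposed to compound for 24 h before the read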
Method in brief: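 SRB-based viability read on primary human skin fibroblasts at 24 h: TCA fixation, 0.1% dye, 560 nm. Gain or loss of signal is fitted against the DMSO negative control.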

Measured: AC50

c1ccc2c(c1)oc1ccccc12
not listed: [9] | [10]
inactive: all other assays above

c1ccc(C2CO2)cc1 (configuration not stated)
not listed: [8] | [10]
inactive: all other assays above

c1ccc2c(c1)-c1cccc3cccc-2c13
active: [1] 16.4 µM | [4] 23.7 µM
not listed: [10]
inactive: all other assays above

Brc1ccc(Oc2ccccc2)cc1
not listed: [4] | [8]
inactive: all other assays above

Oc1ccc2ccc3cccc4ccc1c2c34
inactive: [2] | [3] | [9] | [7]
active: [1] 14.6 µM | [5] 10.4 µM | [10] 20 µM | [6] 7.57 µM | [8] 8.34 µM

CC(O)CCO (configuration not stated)
not listed: [10]
inactive: all other assays above

OCCCBr
not listed: [10]
inactive: all other assays above

CC(C)(C)OOC(C)(C)CCC(C)(C)OOC(C)(C)C
active: [4] 31.3 µM
not listed: [10]
inactive: all other assays above

CN(C)c1ccc(C(=O)c2ccc(N(C)C)cc2)cc1
not listed: [4] | [8]
inactive: all other assays above

Cc1ccc(N)cc1
not listed: [8] | [10]
inactive: all other assays above

O=[N+]([O-])C(Br)(CO)CO
active: [1] 36.7 µM | [2] 36.4 µM | [3] 37.2 µM | [4] 2.66 µM | [5] 26.6 µM | [9] 32.9 µM | [6] 30.2 µM | [7] 32.3 µM | [8] 26.7 µM

Cc1cccc(N)c1N
active: [5] 0.853 µM
not listed: [10]
inactive: all other assays above

COc1cc(C=O)cc2c1[C@H](COC(N)=O)[C@]1(OC(C)=O)ON2C[C@H]2[C@@H]1N2C(C)=O
active: [1] 0.788 µM | [2] 0.0312 µM | [3] 2.73 µM | [5] 1.08 µM | [10] 2.45 µM | [9] 1.48 µM | [6] 1.25 µM | [7] 0.565 µM

Clc1ccc(Cl)c(Cl)c1
not listed: [10]
inactive: all other assays above

CC(C)(O)c1cnn2c(-c3ccc(F)c(-c4c(F)cccc4C#N)c3)cnc2n1
active: [1] 5.96 µM | [7] 6.43 µM
not listed: [8] | [10]
inactive: all other assays above

Nc1ccc(Cl)cc1N
active: [5] 6.73 µM
not listed: [4] | [8]
inactive: all other assays above

CS(=O)(=O)NC(=O)c1cc(Oc2ccc(C(F)(F)F)cc2Cl)ccc1[N+](=O)[O-]
not listed: [4] | [8] | [10]
inactive: all other assays above

Cc1ccc(N)c(N)c1
active: [1] 6.88 µM | [6] 3.65 µM
not listed: [4] | [10]
inactive: all other assays above

Clc1ccc(C(c2ccc(Cl)cc2)C(Cl)Cl)cc1
active: [1] 5.06 µM | [3] 12.2 µM | [5] 7.94 µM | [9] 11.2 µM | [6] 11.8 µM | [7] 10.8 µM | [8] 9.19 µM
inactive: [2]

O=C(Nc1ccccc1)c1ccccc1I
not listed: [4] | [10]
inactive: all other assays above

Clc1ccccc1Cl
not listed: [4]
inactive: all other assays above

CCCCCOC(=O)c1ccccc1C(=O)OCCCCC
active: [1] 3.97 µM | [5] 9.05 µM | [8] 4.45 µM
not listed: [4]
inactive: all other assays above

C[N+](C)(C)CC1CO1 (configuration not stated)
not listed: [4]
inactive: all other assays above

O=Cc1ccco1
not listed: [4]
inactive: all other assays above

c1ccc(NNc2ccccc2)cc1
not listed: [4]
inactive: all other assays above

C=CCc1ccc2c(c1)OCO2
not listed: [4] | [8] | [10]
inactive: all other assays above

CCCCCCCCCCCCCN1CC(C)OC(C)C1 (configuration not stated)
not listed: [4] | [10]
inactive: all other assays above

ClC1=C(Cl)C2(Cl)C3C(Cl)C=CC3C1(Cl)C2(Cl)Cl (configuration not stated)
inactive: [2]
active: [1] 6.97 µM | [3] 11.4 µM | [5] 9.47 µM | [9] 9.82 µM | [6] 10.6 µM | [7] 13.4 µM

ClC1=C(Cl)[C@]2(Cl)[C@H]3[C@H]([C@@H]4C=C[C@H]3C4)[C@@]1(Cl)C2(Cl)Cl
inactive: [2]
active: [1] 13.7 µM | [3] 31.3 µM | [5] 16.3 µM | [10] 10.3 µM | [6] 16.4 µM | [7] 29.9 µM | [8] 10.1 µM

Nc1ccc(N=Nc2ccccc2)cc1
active: [1] 20 µM
not listed: [4] | [8] | [10]
inactive: all other assays above

O=[N+]([O-])c1ccc(Oc2ccc(Cl)cc2Cl)cc1
inactive: [2] | [3] | [9] | [6]
active: [1] 12.1 µM | [5] 13.1 µM | [7] 10.2 µM | [8] 13.5 µM

c1ccc(N=Nc2ccccc2)cc1
not listed: [4] | [8] | [10]
inactive: all other assays above

C[C@]12C=CC3=C4CCC(=O)C=C4CC[C@H]3[C@@H]1CC[C@@H]2O
not listed: [4] | [8] | [10]
inactive: all other assays above

Cc1ccc(N=C=O)cc1N=C=O
not listed: [4] | [10]
inactive: all other assays above

Nc1cc(Cl)cc(C(=O)O)c1Cl
not listed: [4] | [10]
inactive: all other assays above

[As]#[In]
not listed: [4] | [10]
inactive: all other assays above

CCCCOC(=O)c1ccccc1C(=O)OCc1ccccc1
active: [1] 13 µM | [5] 11.8 µM | [8] 20 µM
not listed: [4]
inactive: all other assays above

Nc1ccc(Oc2ccc(N)cc2)cc1
not listed: [4] | [10]
inactive: all other assays above

Clc1ccc(C(c2ccc(Cl)cc2)C(Cl)(Cl)Cl)cc1
active: [3] 27.3 µM | [4] 5.38 µM | [5] 10.9 µM | [9] 13 µM | [6] 15.8 µM | [7] 14.8 µM
inactive: [2]

Nc1ccc([N+](=O)[O-])cc1
not listed: [4] | [10]
inactive: all other assays above

OCCCl
not listed: [4] | [10]
inactive: all other assays above

O=C(O)C1C2CCC(O2)C1C(=O)O (configuration not stated)
active: [1] 24.3 µM | [8] 18.6 µM
not listed: [4] | [10]
inactive: all other assays above

O=C1CCCO1
not listed: [4] | [8] | [10]
inactive: all other assays above

CCCCC(CC)COC(=O)c1ccc(C(=O)OCC(CC)CCCC)c(C(=O)OCC(CC)CCCC)c1 (configuration not stated)
not listed: [4] | [8] | [10]
inactive: all other assays above
